This is a sample that favours compounds with a hit; in the whole collection about 2.4% have one here.
D2 antagonist = D2 dopamine receptor (human) antagonism; P14416; HEK293 TREx D2 cells, calcium flux, dopamine EC80; inhibition, % at 10 µM; actives 2% (n = 340,000); in the data active means inhibition above about 30%; inactive means below that, where a call was filed; further: 0% is about no effect
Target sequence (P14416 whole entry, looked up): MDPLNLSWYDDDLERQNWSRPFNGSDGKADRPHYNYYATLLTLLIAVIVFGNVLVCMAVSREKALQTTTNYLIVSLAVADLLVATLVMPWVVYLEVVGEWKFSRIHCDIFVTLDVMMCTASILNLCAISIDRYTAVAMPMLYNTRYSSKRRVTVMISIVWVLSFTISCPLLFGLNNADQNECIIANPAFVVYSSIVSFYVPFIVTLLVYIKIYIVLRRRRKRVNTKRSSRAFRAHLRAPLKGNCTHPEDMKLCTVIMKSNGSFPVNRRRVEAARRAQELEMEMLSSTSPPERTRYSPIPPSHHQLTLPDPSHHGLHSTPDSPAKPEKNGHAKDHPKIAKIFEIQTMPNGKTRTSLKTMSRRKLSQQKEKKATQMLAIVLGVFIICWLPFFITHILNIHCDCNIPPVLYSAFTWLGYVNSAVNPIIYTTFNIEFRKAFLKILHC
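Calcium mobilization kinetics were recorded at 1 s intervals in tetracycline-induced HEK293 T-REx D2 cells, first for 180 s after compound addition and then 180 s after EC80 dopamine.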
D2 ag-1 = agonists of human D2 dopamine receptor; HEK293 T-REx D2 cells, calcium flux agonist mode; activation, % at 2 µM; actives 0.53% (n = 340,000); AID 485358;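 active means activation over 3 SD above normal in the single-dose calcium agonist read, cut at about 30% in these data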; further: 0% is about no effect
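Calcium-flux readout, 1 cycle/sec over 180 s following compound pin transfer, in inducible HEK293 Trex D2 cells (force-coupled); dopamine controls included. Positive calcium responses during this window marked compounds as potential agonists.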
D2 PAM-1 = human D2 receptor positive allosteric modulation; actives 0.23% (n = 360,000); potentiation, % (concentration not given with the values); DiscoveRx D2 beta-arrestin cells, luminescence, 90 min; 100% = 57 uM dopamine signal; AID 624464; in the data active means potentiation above about 50%; inconclusive means mostly about 30% to 49%
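PathHunter D2 cells, attached overnight at 37 deg C, received compound in DMSO plus dopamine at EC20 (50 nM final) for 90 min at 37 deg C. Beta-arrestin recruitment was read as luminescence after 1 h with detection reagent at ambient temperature.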
D2 ag-2 = human D2 receptor agonism in beta-arrestin assay | P14416 | DiscoveRx PathHunter D2 beta-arrestin, luminescence, 90 min; 100% = 57 uM dopamine signal | activation, % (test concentration not listed) | actives 0.084% (n = 360,000) | AID 624465; in the data active means activation above about 40%; inconclusive means between about 15% and that limit
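Agonist mode: compounds alone added to overnight-plated D2 PathHunter cells for 90 min at 37 C, with 57 uM final dopamine (EC100) defining full response. Beta-arrestin recruitment detected by chemiluminescent reagent, read after 1 h at ambient temperature.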
D2 PAM-2 = positively modulates the human D2 dopamine receptor allosterically | actives 0.34% (n = 340,000) | potentiation, % at 10 µM | P14416 | HEK293 T-REx D2, calcium flux, EC20 dopamine potentiation | AID 485347;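 active means potentiation over 3 SD above the plate norm, cut at about 30% in these data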; further: 0% is about no effect
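Primary screen. Calcium kinetics in induced HEK293 T-REx D2 cells: compound pre-addition 180 s, EC20 dopamine, 180 s more.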
Active calls of the source: *; ? = inconclusive; . = no result shown.

SMILES	D2 antagonist	D2 ag-1	D2 PAM-1	D2 ag-2	D2 PAM-2
Cc1nn(C(=O)Cn2ccc([N+](=O)[O-])n2)c(C)c1Br	12.0	-2.4	-3.6	2.1	31.3*
O=C(NC1CCN(S(=O)(=O)c2ccc(Cl)cc2)CC1)C1CCCCC1	-9.7	1.6	-11.7	0.1	-5.6
COc1cc2c(cc1OC)C1Cc3ccc(OC)c(OC)c3CN1CC2 (stereo unspecified)	79.7*	5.0	-47.2	-3.6	-22.2
O=c1c2sccc2n(Cc2cc(=O)n3cc(Cl)ccc3n2)c(=O)n1-c1ccccc1	.	-0.9	.	.	3.4
COc1ccc(SCCN2CC[C@@H](C)CCC2=O)cc1	1.2	0.6	-2.9	-0.8	6.4
O=C(c1cc(F)ccc1F)C1CCCN(C(=O)CCc2cnccn2)C1 (stereo unspecified)	37.9*	-2.1	-6.5	1.6	-3.6
CCN1CCSc2ccc(C(=O)NCc3ccc(OC(C)C)cc3)cc21	59.7*	1.8	-12.0	-3.8	-14.1
Fc1ccc(-c2cc(-c3nc(-c4ccc(Cl)cc4)no3)[nH]n2)cc1	.	0.8	.	.	-2.3
Cc1ccc(-c2nc3cc(N)ccc3o2)cc1Br	-7.8	-0.1	-7.5	1.5	3.5
Cc1coc2c(C)c3oc(=O)c(CCC(=O)NCCCN4CCOCC4)c(C)c3cc12	-11.1	0.0	-49.4	-2.7	3.1
Cc1ccc(CCNC(=O)Cc2ccc(NC3=NC4CS(=O)(=O)CC4S3)cc2)cc1 (stereo unspecified)	37.7*	-0.2	-4.7	-6.0	-4.4
CCC(C)NC(=O)C1CCN(C(=O)c2ccc(-n3ccc4ccccc43)s2)CC1 (stereo unspecified)	.	-0.5	.	.	-5.2
CN1c2ccccc2C(C)(C)[C@]12C=Cc1cc(O)ccc1O2	-1.0	0.1	18.8	-1.6	-28.2
CC(=O)CSc1nnc(-c2ccc(S(=O)(=O)N3CCCC3)cc2)n1C	0.0	-1.0	-0.5	-0.5	6.0
Cc1cccc(C)c1NC(=O)c1sc(-n2nc(C)c(Cc3ccccc3)c2C)nc1C	.	-0.9	.	.	-1.9
OCCNCCOCCOc1ccccc1-c1ccccc1	33.1*	28.1	-35.3	-4.0	-23.6
O=C1CSC(c2cccnc2)N1CCc1ccccn1 (stereo unspecified)	54.6*	-1.6	-10.3	-5.3	-2.7
CCCCCn1c(CCCNC(=O)c2ccccc2)nc2ccccc21	.	-1.2	.	.	-14.5
O=C(CN(c1ccc(Cl)c(C(F)(F)F)c1)S(=O)(=O)c1ccccc1)N1CCOCC1	34.9*	1.0	-8.2	-4.0	1.4
CCc1ccc(NC(=O)Cn2c(=O)n(-c3cc(C)cc(C)c3)c(=O)c3oc4ccccc4c32)cc1	.	1.3	.	.	2.1
Cc1ccsc1C(=O)NNC(=O)c1csc(N2CCOCC2)n1	31.6*	0.5	-11.4	-7.7	-7.6
COc1ccc(Cl)cc1NC(=O)CSc1nnc(C2CC2)n1N	-9.5	0.0	-7.6	-1.8	31.4*
O=C(CCNS(=O)(=O)c1ccc(Br)cc1)NC1CCN(Cc2ccccc2)CC1	.	.	-42.5	-2.0	.
O=C(NCCc1ccc(F)cc1)C(=O)NCC(c1cccs1)S(=O)(=O)c1ccc(F)cc1 (stereo unspecified)	.	.	.	.	-5.3
Cc1ccc(C(=O)c2coc3c2C(=O)C(=O)c2ccccc2-3)cc1	-2.6	-1.2	63.7*	?	7.1
SMILES	D2 antagonist	D2 ag-1	D2 PAM-1	D2 ag-2	D2 PAM-2
O=C(CCCN1C(=O)C(c2ccccc2)Oc2cccnc21)Nc1ccc(Br)cc1F (stereo unspecified)	.	0.0	.	.	-4.7
COc1cc(OC)cc(C(=O)Nc2ccc(-n3cnnn3)c(C)c2)c1	38.0*	-1.7	3.7	-3.0	3.0
CNCCC=C1c2ccccc2C=Cc2ccccc21	.	.	-34.1	-8.2	.
C/C(=N\NC(=O)c1ccc(Br)cc1)C1C(=O)c2ccccc2C1=O	-2.2	2.6	-14.0	-1.6	-4.2
CCCS(=O)(=O)N1CCC(C(=O)NCCN2CCC(Cc3ccccc3)CC2)CC1	33.9*	38.0*	-5.2	1.3	-20.5
CC(C)OCCCn1c(=O)c2ccccc2n2c(-c3ccccc3)nnc12	.	-0.1	.	.	-13.1
Cc1cc(NS(=O)(=O)c2ccc(NC(=O)c3ccc([N+](=O)[O-])s3)cc2)nc(C)n1	.	.	60.2*	12.5	.
CCN(c1ccccc1)S(=O)(=O)c1ccc2[nH]c(=O)c(=O)[nH]c2c1	32.9*	-3.1	-4.4	-6.4	.
CCOCCCNC(=O)C(c1ccc(C)cc1)N(Cc1ccc2c(c1)OCO2)C(=O)c1ccc(NC(C)=O)cc1 (stereo unspecified)	.	0.6	.	.	-3.8
Cc1ccc(OCCCC(=O)Nc2nc3ccccc3[nH]2)cc1	-12.2	0.3	7.8	5.3	10.7
CN(C(=O)CN1C(=O)C2C3CC(C(Br)C3Br)C2C1=O)C1CCCCC1 (stereo unspecified)	30.8*	-0.1	-0.5	2.4	8.9
COc1ccc(-c2cc(=O)c3cc(C)ccc3[nH]2)cc1	14.3	0.2	-21.5	-3.9	-8.7
CCN(C(=O)CSc1nc2ccccc2c2nc(CCn3c(C)nc4ccccc43)nn12)c1cccc(C)c1	.	0.1	.	.	5.5
Cc1oc2c(c1C(=O)N1CCC(C)CC1)C(=O)c1ccccc1C2=O	0.5	0.2	2.3	2.4	-11.9
O=C(OCn1nnc2ccccc2c1=O)c1cc2ccccc2o1	68.6*	0.6	-4.6	-0.1	8.2
COc1ccc(C(=O)c2cn(CC(=O)Nc3ccc4c(c3)OCO4)c3ccc(OC)cc3c2=O)cc1	.	0.2	.	.	.
CCc1ccccc1NC(=O)CSc1nc2c(oc3ccccc32)c(=O)n1-c1ccccc1	.	0.1	.	.	4.6
COc1cccc(CN2CCN(C3CCN(c4ccccc4F)CC3)CC2CCO)c1 (stereo unspecified)	8.1	3.2	-16.4	-2.4	-22.6
CC(CNC(=O)C1CCN(Cc2cc3ccccc3n2Cc2ccccc2)CC1)c1ccccc1 (stereo unspecified)	.	-0.2	.	.	3.4
CC(C)c1nc(SCC(=O)Nc2nccs2)c2ccccc2n1	-4.8	0.3	-5.4	-2.5	-27.7
O=C(CN1CCN(Cc2ccccc2)CC1)Nc1cccc(C(F)(F)F)c1	39.2*	0.1	-13.8	-1.6	-23.9
N/C(=N\OC(=O)c1ccc(Br)cc1)c1ccncc1	25.8	0.1	52.0*	41.6*	1.8
CCCS(=O)(=O)N1CCCC(C(=O)NCCCN2CCN(c3ccccc3F)CC2)C1 (stereo unspecified)	38.1*	68.7*	-18.6	14.2	-18.8
CCCCCn1c(C(C)NC(=O)c2ccccc2)nc2ccccc21 (stereo unspecified)	.	.	.	.	-18.3
COc1ccc(NC(=O)Cc2c(C(=O)O)n(C)c3ccccc23)cc1OC	2.4	-0.2	-1.0	-5.2	31.8*
O=C(NCCCN1CCCC1=O)Nc1ccc([N+](=O)[O-])cc1	34.8*	-0.1	-5.3	-19.5	7.7
CC(Oc1ccccc1)C(=O)NC1CCCCCCC1 (stereo unspecified)	-11.7	0.3	-11.1	4.1	7.1
